According to article PMC5700166:

The sequences below were run against T1, GST-Nv-NF-kB (Ser allele) (Nematostella vectensis, UniProt A7UNT2 2-411) (assay: protein-binding microarray (PBM); PBM: ~300 nM protein, 6 mM HEPES pH 7.8, 80 mM KCl, 0.5 mM EDTA, 0.5 mM EGTA, 6% glycerol, 35 ng/ul poly-dIdC, 1% milk, 1 h, room temperature; Ap Aiptasia and Nv Nematostella (sea anemones) / Co Capsaspora / Aq Amphimedon (sponge) / Dm Drosophila / Hu human; RHD is the Rel homology domain; high values mean tight binding). Conditions: dsDNA, one strand shown.
T1 sequence: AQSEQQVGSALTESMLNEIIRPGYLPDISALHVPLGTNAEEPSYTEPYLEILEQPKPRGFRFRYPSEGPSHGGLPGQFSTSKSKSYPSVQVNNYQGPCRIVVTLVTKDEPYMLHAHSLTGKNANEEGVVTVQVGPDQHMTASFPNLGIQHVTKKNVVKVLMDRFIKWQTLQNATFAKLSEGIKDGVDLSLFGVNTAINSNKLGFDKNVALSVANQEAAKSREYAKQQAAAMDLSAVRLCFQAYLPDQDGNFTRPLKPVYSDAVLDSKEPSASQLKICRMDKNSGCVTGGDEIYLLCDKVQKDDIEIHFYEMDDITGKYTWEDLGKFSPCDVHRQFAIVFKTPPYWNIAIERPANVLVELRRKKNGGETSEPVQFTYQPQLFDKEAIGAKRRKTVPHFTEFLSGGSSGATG
In the case of “CCGATTAACATCAGGGGGTTATATGATGTTAATCGGGTCTTGATTCGCTTGACGCTGCTG”, the binding signal is reported as 6.26 z-score. “CCGATTAACATCAGGAACGTCCCTGATGTTAATCGGGTCTTGATTCGCTTGACGCTGCTG” gave a binding signal of 2.75 z-score. Sequence “CCGATTAACATCATTTCCCTTGATGATGTTAATCGGGTCTTGATTCGCTTGACGCTGCTG” has a binding signal of 3.44 z-score. Work on “CCGATTAACATCAACTCCCCCCATGATGTTAATCGGGTCTTGATTCGCTTGACGCTGCTG” yielded a binding signal of 4.05 z-score. In the case of “CCGATTAACATCAAACACTCCCCTGATGTTAATCGGGTCTTGATTCGCTTGACGCTGCTG”, the binding signal is reported as 4.23 z-score. Work on “CCGATTAACATCAGGGATTTCCATGATGTTAATCGGGTCTTGATTCGCTTGACGCTGCTG” yielded a binding signal of 2.71 z-score. Sequence “CCGATTAACATCAGAAATTTACCTGATGTTAATCGGGTCTTGATTCGCTTGACGCTGCTG” has a binding signal of 4.13 z-score. For “CCGATTAACATCAGGGAATATAATGATGTTAATCGGGTCTTGATTCGCTTGACGCTGCTG”, the binding signal was 3.88 z-score. In the case of “CCGATTAACATCAGGGGATATAATGATGTTAATCGGGTCTTGATTCGCTTGACGCTGCTG”, the binding signal is reported as 6.48 z-score. For “CCGATTAACATCAATTTTCCCAATGATGTTAATCGGGTCTTGATTCGCTTGACGCTGCTG”, the binding signal was 4.62 z-score. For “CCGATTAACATCACTTTACCCCCTGATGTTAATCGGGTCTTGATTCGCTTGACGCTGCTG”, the binding signal was 4.4 z-score. In the case of “CCGATTAACATCAAACACCCCCCTGATGTTAATCGGGTCTTGATTCGCTTGACGCTGCTG”, the binding signal is reported as 4.8 z-score. “CCGATTAACATCAAAACTTCCCATGATGTTAATCGGGTCTTGATTCGCTTGACGCTGCTG” showed a binding signal of 3.45 z-score. Work on “CCGATTAACATCACGTGGGGCGTTGATGTTAATCGGGTCTTGATTCGCTTGACGCTGCTG” yielded a binding signal of 1.01 z-score.
